Data published in PubChem BioAssay.
The source made the active and inactive calls.

Columns and labels:
[1] = system: Plasmodium falciparum Sir2 (PF13_0152, Sir2A); assay: pfSir2 binders on small-molecule microarrays, primary screen, biochemical, small-molecule microarray, 635 nm fluorescence (AID 1098); conditions: small-molecule microarray binding, fluorescence 635 nm; higher = more signal;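 also: score merges spot fluorescence intensity with its signal-to-noise ratio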
[2] = small-molecule microarray binders of probe aDKK1, primary screen, biochemical, biotinylated probe, 635/667 nm fluorescence (AID 1099); conditions: higher = more signal;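 also: score merges 667nm spot fluorescence with signal to noise across triplicate slides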
[3] = small-molecule microarray binders of probe aCHRDL2, primary screen, biochemical, biotinylated probe, 635/667 nm fluorescence (AID 1100); conditions: higher = more signal
[4] = splicing luciferase reporter signal modulators, primary screen, spliceosome inhibition project, cell-based, HEK293, splice +/- reporter (AID 1101); conditions: luminescence, 24 h, higher = more signal, called active from +8 up or from −8 down;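 also: HEK293 cells carrying a splicing-competent luciferase reporter gene; test concentration not given here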
[5] = target: Fibroblast growth factor 10 (Homo sapiens) (UniProt O15520); assay: FGF10 binders on small-molecule microarrays, primary screen, biochemical, small-molecule microarray, 635 nm fluorescence (AID 1102); conditions: FGF10 binding, fluorescence 635 nm, higher = more signal
[6] = system: glycogen synthase kinase-3 (GSK3A per assay name; protocol says GSK3B); assay: GSK3 binders on small-molecule microarrays, primary screen, biochemical, small-molecule microarray, 635 nm fluorescence, GSK3A (AID 1103); conditions: small-molecule microarray binding, fluorescence 635 nm; higher = more signal; also: the record names both GSK3A and GSK3B
[7] = target: Epidermal growth factor receptor (Homo sapiens) (UniProt P00533); assay: EGFR binders on small-molecule microarrays, primary screen, biochemical, small-molecule microarray, 635 nm fluorescence (AID 1104); conditions: EGFR binding, higher = more signal;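 also: score merges 667 nm emission intensity with spot signal to noise over triplicate slides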
[8] = target: Follistatin-related protein 3 (Homo sapiens) (UniProt O95633); assay: FSTL3 binders on small-molecule microarrays, primary screen, biochemical, small-molecule microarray, 635 nm fluorescence (AID 1105); conditions: FSTL3 binding, higher = more signal;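 also: score merges emission near 667 nm and signal to noise per printed spot across three slides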
[9] = target: Dickkopf-related protein 1 (Homo sapiens) (UniProt O94907); assay: DKK1 binders on small-molecule microarrays, primary screen, biochemical, small-molecule microarray, 635 nm fluorescence scan (AID 1106); conditions: DKK1 binding, higher = more signal;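 also: score merges emission near 667 nm with signal to noise over three replicate slides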
[10] = system: Inhibin beta A chain (activin A); assay: INHBA (activin A) binders on microarrays, primary screen, biochemical, small-molecule microarray, 635 nm fluorescence scan (AID 1107); conditions: small-molecule microarray binding, higher = more signal;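 also: mouse activin A protein probed at 4.33 µg/mL on printed slides; score merges bound-protein fluorescence near 667 nm with spot signal-to-noise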
[11] = system: Human papillomavirus type 1a protein E7 (residues 44-93); assay: HPV1a E7 fragment binders on microarrays, primary screen, biochemical, small-molecule microarray, residues 44-93, 635 nm fluorescence (AID 1108); conditions: small-molecule microarray binding, fluorescence 635 nm; higher = more signal;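 also: E7 fragment applied at 1 µg/mL in TBST for 1 h at 4 C; score combines spot fluorescence with its signal to noise ratio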
[12] = modulators of HCV replicon luciferase signal, primary screen, HCV replication inhibitor project, Huh7 cells, luciferase reporter (AID 1109); conditions: 48 h, higher = more signal;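 also: huh7 hepatoma cells harbouring a luciferase neomycin HCV replicon reporter; luciferase luminescence as measure of HCV replicon replication; test concentration not given here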
[13] = target: Left-right determination factor 2 (Homo sapiens) (UniProt O00292); assay: LEFTY2 binders on small-molecule microarrays, primary screen, biochemical, small-molecule microarray, 635 nm fluorescence scan (AID 1110); conditions: LEFTY2 binding, higher = more signal
[14] = target: Calmodulin-1 (Homo sapiens) (UniProt P0DP23); assay: CALM1 binders on microarrays, EGTA buffer, profiling panel, biochemical, small-molecule microarray, Cy5-labelled CALM1 (AID 1111); conditions: Cy5-CALM1 binding fluorescence, higher = more signal;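 also: labelled calmodulin applied in Tris saline Tween buffer holding calcium plus EGTA and DTT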
[15] = target: Calmodulin-1 (Homo sapiens) (UniProt P0DP23); assay: calcium-bound CALM1 binders on microarrays, profiling panel, artefact control for SMM control-protein annotation, biochemical, small-molecule microarray, Cy5-labelled CALM1, plus calcium (AID 1112); conditions: Cy5-CALM1 binding fluorescence, higher = more signal;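 also: score merges spot fluorescence with signal to noise from triplicate slides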
[16] = small-molecule microarray binders of probe aWnt5a, primary screen, biochemical, biotinylated probe, 635/667 nm fluorescence (AID 1113); conditions: higher = more signal;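 also: score merges 667 nm fluorescence intensity with signal-to-noise per printed feature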
[17] = small-molecule microarray binders of probe aShh, primary screen, biochemical, biotinylated probe, 635/667 nm fluorescence (AID 1114); conditions: higher = more signal;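 also: probe is biotin-labelled aShh protein from a stem cell growth factor screen; measures binding of labelled protein to compounds printed on the slide; score merges feature fluorescence at 667 nm with signal-to-noise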
[18] = small-molecule microarray binders of probe aNog, primary screen, biochemical, biotinylated probe, 635/667 nm fluorescence (AID 1115); conditions: higher = more signal;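 also: probe is biotinylated aNog protein used at 0.15 µg/mL for 1 h at 4 C; z-score combines 667 nm fluorescence of each spot with its signal to noise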
[19] = target: Torsin-1A-interacting protein 1 (Homo sapiens) (UniProt Q5JTV8); assay: LAP1 binders from COS7 cell lysate, primary screen, small-molecule microarray, 635/667 nm fluorescence (AID 1116); conditions: COS7-hLAP1 lysate binding, 635 nm fluorescence, higher = more signal
[20] = target: Alpha-bungarotoxin (Bungarus multicinctus) (UniProt P60615); assay: alpha-bungarotoxin binders on microarray, profiling panel, artefact control for SMM control protein annotation, biochemical, small-molecule microarray, Alexa647 label, 635/667 nm fluorescence (AID 1117); conditions: alpha-BTX-A647 binding fluorescence, higher = more signal
Alpha-bungarotoxin (Bungarus multicinctus), sequence (P60615 whole entry, looked up): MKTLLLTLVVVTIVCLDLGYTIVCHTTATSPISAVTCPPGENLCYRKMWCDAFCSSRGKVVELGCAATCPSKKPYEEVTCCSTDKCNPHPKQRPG

Epidermal growth factor receptor (Homo sapiens), sequence (P00533 whole entry, looked up): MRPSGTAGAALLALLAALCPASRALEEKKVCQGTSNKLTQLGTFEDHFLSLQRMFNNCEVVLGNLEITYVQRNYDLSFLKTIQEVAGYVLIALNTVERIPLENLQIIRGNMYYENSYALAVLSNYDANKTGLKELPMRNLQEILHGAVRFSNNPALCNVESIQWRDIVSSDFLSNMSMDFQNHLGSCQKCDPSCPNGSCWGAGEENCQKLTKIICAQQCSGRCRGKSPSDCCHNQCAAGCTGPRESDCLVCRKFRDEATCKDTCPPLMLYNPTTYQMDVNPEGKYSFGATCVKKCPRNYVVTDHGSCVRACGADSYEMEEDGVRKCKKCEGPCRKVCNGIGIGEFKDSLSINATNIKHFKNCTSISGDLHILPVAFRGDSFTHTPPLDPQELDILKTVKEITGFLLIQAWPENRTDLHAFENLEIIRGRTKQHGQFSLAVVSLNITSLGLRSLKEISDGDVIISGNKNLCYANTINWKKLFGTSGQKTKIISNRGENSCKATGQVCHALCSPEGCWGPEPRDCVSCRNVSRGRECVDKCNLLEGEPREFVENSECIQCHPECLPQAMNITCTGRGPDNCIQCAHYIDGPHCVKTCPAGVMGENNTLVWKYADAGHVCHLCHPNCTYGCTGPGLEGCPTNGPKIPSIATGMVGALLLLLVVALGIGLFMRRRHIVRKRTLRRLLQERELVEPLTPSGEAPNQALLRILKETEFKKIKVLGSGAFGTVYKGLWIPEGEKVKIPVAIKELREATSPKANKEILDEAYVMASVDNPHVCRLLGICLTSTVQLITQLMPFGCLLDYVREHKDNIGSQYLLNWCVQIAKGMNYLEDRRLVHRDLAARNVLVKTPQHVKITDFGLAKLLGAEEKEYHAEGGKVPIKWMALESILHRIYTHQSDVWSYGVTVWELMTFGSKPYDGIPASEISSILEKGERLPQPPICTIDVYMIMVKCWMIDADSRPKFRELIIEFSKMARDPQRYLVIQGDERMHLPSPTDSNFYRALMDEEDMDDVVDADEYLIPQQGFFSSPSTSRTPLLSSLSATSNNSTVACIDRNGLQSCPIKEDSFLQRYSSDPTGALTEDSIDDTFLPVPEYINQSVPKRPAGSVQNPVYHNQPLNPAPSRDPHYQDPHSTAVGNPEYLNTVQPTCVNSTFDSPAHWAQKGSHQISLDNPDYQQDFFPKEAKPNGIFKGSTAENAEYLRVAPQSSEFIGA
Fibroblast growth factor 10 (Homo sapiens), sequence (O15520 whole entry, looked up): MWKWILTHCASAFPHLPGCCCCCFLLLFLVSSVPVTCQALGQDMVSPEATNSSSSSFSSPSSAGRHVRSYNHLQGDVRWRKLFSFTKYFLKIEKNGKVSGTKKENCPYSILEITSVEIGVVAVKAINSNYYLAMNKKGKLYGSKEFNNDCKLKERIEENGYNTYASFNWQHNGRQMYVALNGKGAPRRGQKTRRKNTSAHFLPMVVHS
Torsin-1A-interacting protein 1 (Homo sapiens), sequence (Q5JTV8 whole entry, looked up): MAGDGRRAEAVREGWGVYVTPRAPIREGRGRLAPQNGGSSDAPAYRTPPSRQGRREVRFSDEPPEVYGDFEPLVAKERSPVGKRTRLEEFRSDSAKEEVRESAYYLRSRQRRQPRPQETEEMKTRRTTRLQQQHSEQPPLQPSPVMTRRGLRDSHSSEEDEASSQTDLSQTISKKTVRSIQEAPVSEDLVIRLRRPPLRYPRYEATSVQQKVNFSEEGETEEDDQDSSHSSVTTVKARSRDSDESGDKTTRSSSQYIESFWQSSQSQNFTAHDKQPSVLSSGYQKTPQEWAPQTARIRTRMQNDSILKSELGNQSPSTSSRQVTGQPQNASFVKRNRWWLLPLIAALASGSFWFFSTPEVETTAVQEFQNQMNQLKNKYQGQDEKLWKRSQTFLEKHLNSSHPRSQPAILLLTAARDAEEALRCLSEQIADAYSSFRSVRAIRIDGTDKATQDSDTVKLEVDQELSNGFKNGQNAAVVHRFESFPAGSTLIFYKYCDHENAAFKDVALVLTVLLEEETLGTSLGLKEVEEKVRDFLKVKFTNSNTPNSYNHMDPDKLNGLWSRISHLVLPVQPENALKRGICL
Left-right determination factor 2 (Homo sapiens), sequence (O00292 whole entry, looked up): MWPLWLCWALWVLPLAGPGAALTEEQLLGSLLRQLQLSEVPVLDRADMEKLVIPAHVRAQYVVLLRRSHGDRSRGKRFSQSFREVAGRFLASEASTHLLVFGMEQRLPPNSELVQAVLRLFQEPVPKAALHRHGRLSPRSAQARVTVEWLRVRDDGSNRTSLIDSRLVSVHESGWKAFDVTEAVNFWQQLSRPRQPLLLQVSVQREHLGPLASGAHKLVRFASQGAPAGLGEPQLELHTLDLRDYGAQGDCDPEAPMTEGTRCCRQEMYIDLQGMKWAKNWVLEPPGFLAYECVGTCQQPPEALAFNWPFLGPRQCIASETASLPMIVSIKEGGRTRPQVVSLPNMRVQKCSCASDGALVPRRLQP
Follistatin-related protein 3 (Homo sapiens), sequence (O95633 whole entry, looked up): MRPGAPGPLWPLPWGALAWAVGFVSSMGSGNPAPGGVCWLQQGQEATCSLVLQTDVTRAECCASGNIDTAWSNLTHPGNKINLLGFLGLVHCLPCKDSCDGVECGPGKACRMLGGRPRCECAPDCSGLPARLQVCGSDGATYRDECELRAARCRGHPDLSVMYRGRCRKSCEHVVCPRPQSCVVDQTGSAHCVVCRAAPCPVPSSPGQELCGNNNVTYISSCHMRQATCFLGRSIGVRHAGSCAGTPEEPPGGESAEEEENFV
Dickkopf-related protein 1 (Homo sapiens), sequence (O94907 whole entry, looked up): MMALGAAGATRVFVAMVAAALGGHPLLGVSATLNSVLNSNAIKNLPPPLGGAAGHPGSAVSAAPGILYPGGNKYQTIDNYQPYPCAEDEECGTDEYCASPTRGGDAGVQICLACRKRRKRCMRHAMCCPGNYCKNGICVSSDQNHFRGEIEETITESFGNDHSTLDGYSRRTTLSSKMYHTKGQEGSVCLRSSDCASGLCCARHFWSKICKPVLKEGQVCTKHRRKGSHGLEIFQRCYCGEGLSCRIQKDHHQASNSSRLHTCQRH

Row | Structure (SMILES) | composite z-score [1] | composite z-score [2] | composite z-score [3] | z-score [4] | composite z-score [5] | composite z-score [6] | composite z-score [7] | composite z-score [8] | composite z-score [9] | composite z-score [10] | composite z-score [11] | z-score [12] | composite z-score [13] | composite z-score [14] | composite z-score [15] | composite z-score [16] | composite z-score [17] | composite z-score [18] | composite z-score [19] | composite z-score [20]
1 | [N-]=[N+]=Nc1ccccc1[C@@H]1OC(c2ccc(OCCCO)cc2)=N[C@]1(CCS(=O)(=O)c1ccccc1)C(=O)NCC(O)CO (stereo not given in full) | 1.73 | -0.181 | 0.72 | -0.633 (inactive) | -0.176 | 0.434 | -0.586 | -0.332 | -0.328 | 0.693 | 0.535 | -0.485 | -0.741 | 0.867 | -0.271 | -0.0977 | -0.0011 | 0.437 | 2.18 | 0.534
2 | Cc1ccc(S[C@]2(C(=O)NC3CC3)CC(=O)N(C(C)C)[C@@H]2c2ccc(CO)cc2I)cc1 | 1.37 | -0.299 | 0.812 | -1.89 (inactive) | 0.377 | -0.122 | -0.638 | 0.101 | -1.37 | 0.318 | 1.17 | -2.21 | -0.792 | -0.462 | -0.0946 | 0.191 | -0.372 | -0.519 | 1.74 | -0.0074
3 | CC(=O)OCC1C2CC[C@H]3C(OCc4ccc(F)cc4C(F)(F)F)OC[C@]4(C)[C@H]3C2=C(CN4C(=O)OC(C)(C)C)[C@H](C)C1COC(C)=O (stereo not given in full) | 0.547 | 0.547 | 1.06 | -0.329 (inactive) | 0.398 | -0.466 | -1.08 | -0.925 | -1.31 | 0.838 | 0.359 | -0.834 | -1.65 | 1.95 | 1.19 | 0.591 | 0.338 | 0.182 | -0.212 | 0.668
4 | COCCCNC(=O)[C@@]1(Sc2ccc(C)cc2)CC(=O)N(Cc2ccccc2C(F)(F)F)[C@@H]1c1ccc(CO)cc1I | 0.284 | 0.583 | 1.07 | -0.411 (inactive) | -1.02 | -0.981 | -1.44 | -1.73 | -0.831 | 1.02 | -0.779 | -0.817 | -1.47 | -0.376 | 1.04 | -0.139 | -0.0769 | 0.595 | -0.181 | -1.2
5 | C=CC[C@@]1(C(=O)N(C)C)N=C(c2ccc(OCCCO)cc2)O[C@@H]1c1ccccc1CN=[N+]=[N-] | 0.964 | 1.19 | 1.13 | -0.475 (inactive) | 1.42 | 1.33 | 0.493 | 1.38 | 0.488 | 1.23 | 1.42 | -2.67 | 0.681 | 1.79 | 0.366 | 0.0293 | 0.246 | 0.0919 | 1.23 | 1.35
